As usually defined, the viability is a read-out of living cells in per cent, often relative to untreated cells.

Results filed as inconclusive are left out. Unmarked numbers belong to inactive results. Active and inactive are the calls of the source. Calls follow the shape of the dose curve; as a rule, active = well fitted curve in the direction sought with a large enough effect; inconclusive = small, poorly fitted or top-dose-only effect, or another doubt; inactive = no such curve, though single readings can be large; an effect the other way counts as inactive or inconclusive. Peptide text beside a SMILES is read from it.

Assay [1] in a line: Quantitative High-Throughput drug screen in 47 multiple myeloma cell lines against the NCATS MIPE library collection: KMS27_JCRB cell viability assay (AID 1918970). Also: nearly all actives have a fitted effect of over 30% in size. Also: potency is read from the fitted curve at half-maximal effect. The essentials:
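Luminescent ATP read-out (CellTiter-Glo, 5 min at room temperature) after 48 h compound exposure of 500 KMS27_JCRB cells per well; DMSO wells define full viability and media-only wells zero.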

Assay [2] in a line: Quantitative High-Throughput drug screen in 47 multiple myeloma cell lines against the NCATS MIPE library collection: KMS12BM_JCRB cell viability assay (AID 1918971). Also: nearly all actives have a fitted effect of over 35% in size. Also: potency is read from the fitted curve at half-maximal effect. The essentials: (§1)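 qHTS of the MIPE 4.0 collection: 500 myeloma cells/well, 48 h drug exposure at 37C in 5% CO2, then CellTiter-Glo for 5 min at room temperature before luminescence reading.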
Assay [3] is described as follows: Quantitative High-Throughput drug screen in 47 multiple myeloma cell lines against the NCATS MIPE library collection: KMS21BM_JCRB cell viability assay (AID 1918974). Also: potency is read from the fitted curve at half-maximal effect. Conditions: ATP luminescence, 48 h; viability: at 45.8 µM (top of the series) unless noted. In a few lines: (§2)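 Approved and investigational drugs from MIPE 4.0 were added by pin tool to 500 cells per well. After 48 hours at 37C, ATP-based CellTiter-Glo luminescence indicated remaining viability.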

The nature of assay [4]: Quantitative High-Throughput drug screen in 47 multiple myeloma cell lines against the NCATS MIPE library collection: MM1S_ATCC cell viability assay (AID 1918980). Also: nearly all actives have a fitted effect of over 45% in size. Also: potency is read from the fitted curve at half-maximal effect. In a few lines:
(§3)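 MIPE 4.0 approved/investigational drugs; 500 cells/well; 48 h 37 °C humidified 5% CO2; CTG luminescence readout; DMSO = 100%, media = 0% viability.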

Assay [5] can be described thus: Quantitative High-Throughput drug screen in 47 multiple myeloma cell lines against the NCATS MIPE library collection: MM1R_ATCC cell viability assay (AID 1918981). Also: nearly all actives have a fitted effect of over 35% in size. Also: potency is read from the fitted curve at half-maximal effect. In a few lines:
as §3

Assay [6] can be described thus: Quantitative High-Throughput drug screen in 47 multiple myeloma cell lines against the NCATS MIPE library collection: KMS28PE_JCRB cell viability assay (AID 1918983). Also: nearly all actives have a fitted effect of over 35% in size. Also: potency is read from the fitted curve at half-maximal effect. In a few lines:
as §3

Assay [7] can be described thus: Quantitative High-Throughput drug screen in 47 multiple myeloma cell lines against the NCATS MIPE library collection: SKMM1_PLB cell viability assay (AID 1919863). Also: nearly all actives have a fitted effect of over 35% in size. Also: potency is read from the fitted curve at half-maximal effect. Conditions: SKMM1 myeloma viability, CellTiter-Glo ATP, 48 h; viability: hits give low values. In a few lines: as §3
Assay [8] is described as follows: Quantitative High-Throughput drug screen in 47 multiple myeloma cell lines against the NCATS MIPE library collection: MOLP8_DSMZ cell viability assay (AID 1918977).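 Also: 100% = DMSO-only wells and 0% = media-only wells without cells; nearly all actives have a fitted effect of over 45% in size.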 In a few lines: as §3
Assay [9] can be described thus: Quantitative High-Throughput drug screen in 47 multiple myeloma cell lines against the NCATS MIPE library collection: NCIH929_DSMZ cell viability assay (AID 1918978). Also: nearly all actives have a fitted effect of over 35% in size. Also: potency is read from the fitted curve at half-maximal effect. In a few lines:
as §3

A short description of assay [10]: Quantitative High-Throughput drug screen in 47 multiple myeloma cell lines against the NCATS MIPE library collection: LP1_DSMZ cell viability assay (AID 1918982). Also: nearly all actives have a fitted effect of over 35% in size. Also: potency is read from the fitted curve at half-maximal effect. In a few lines:
as §3

Assay [11] in a line: Quantitative High-Throughput drug screen in 47 multiple myeloma cell lines against the NCATS MIPE library collection: L363_DSMZ cell viability assay (AID 1918984). Also: nearly all actives have a fitted effect of over 40% in size. Also: potency is read from the fitted curve at half-maximal effect. In a few lines:
as §3

Assay [12] in a line: Quantitative High-Throughput drug screen in 47 multiple myeloma cell lines against the NCATS MIPE library collection: KMS34_JCRB cell viability assay (AID 1918985). Also: nearly all actives have a fitted effect of over 40% in size. Also: potency is read from the fitted curve at half-maximal effect. In a few lines: as §3
The nature of assay [13]: Quantitative High-Throughput drug screen in 47 multiple myeloma cell lines against the NCATS MIPE library collection: OCIMY7_PLB cell viability assay (AID 1918987). Also: nearly all actives have a fitted effect of over 65% in size. Also: potency is read from the fitted curve at half-maximal effect. In a few lines: as §3
Assay [14] in a line: Quantitative High-Throughput drug screen in 47 multiple myeloma cell lines against the NCATS MIPE library collection: OCIMY5_PLB cell viability assay (AID 1918988). Also: nearly all actives have a fitted effect of over 65% in size. Also: potency is read from the fitted curve at half-maximal effect. The essentials:
as §3

The nature of assay [15]: Quantitative High-Throughput drug screen in 47 multiple myeloma cell lines against the NCATS MIPE library collection: KMS12PE_JCRB cell viability assay (AID 1918972). Also: nearly all actives have a fitted effect of over 30% in size. Also: potency is read from the fitted curve at half-maximal effect.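 As to viability: 100% = DMSO only wells and 0% = wells with media alone.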 The essentials: as §2
Assay [16] is described as follows: Quantitative High-Throughput drug screen in 47 multiple myeloma cell lines against the NCATS MIPE library collection: OCIMY1_PLB cell viability assay (AID 1918979). The essentials:
as §3

Assay [17] is described as follows: Quantitative High-Throughput drug screen in 47 multiple myeloma cell lines against the NCATS MIPE library collection: OPM1_PLB cell viability assay (AID 1918989). Also: nearly all actives have a fitted effect of over 40% in size. Also: potency is read from the fitted curve at half-maximal effect. The essentials: as §3
A short description of assay [18]: Quantitative High-Throughput drug screen in 47 multiple myeloma cell lines against the NCATS MIPE library collection: MMM1_PLB cell viability assay (AID 1918976). In a few lines:
as §3

The nature of assay [19]: Quantitative High-Throughput drug screen in 47 multiple myeloma cell lines against the NCATS MIPE library collection: KMS26_JCRB cell viability assay (AID 1918975). Also: nearly all actives have a fitted effect of over 45% in size. Also: potency is read from the fitted curve at half-maximal effect. In a few lines:
as §1

Assay [20] is described as follows: Quantitative High-Throughput drug screen in 47 multiple myeloma cell lines against the NCATS MIPE library collection: KMS20_JCRB cell viability assay (AID 1918973). Also: nearly all actives have a fitted effect of over 45% in size. Also: potency is read from the fitted curve at half-maximal effect. The essentials:
as §2

On to `Nc1nc(OCc2ccccc2)c2[nH]cnc2n1`, for which the Potency in [1] was 14.8 µM (active); in assay [3], 4.69 µM (active); in assay [4] it was 14.8 µM (active). Further, the Potency entry in assay [2], in [5] and in assay [6] was “inactive” each time. In assay [7], the viability was 128%.

For `Cc1cc2cc3c(C)cc(=O)oc3c(C)c2o1`, the Potency in assay [1] was 26.4 µM (active); in assay [2], 16.6 µM (active); in assay [9] it was 8.33 µM (active); in [4], 5.9 µM (active); in [5] it was 20.9 µM (active); in [11], 23.5 µM (active). For the same compound, the Potency in [13] is 26.4 µM (active); in assay [14] it was 8.33 µM (active). Further, the Potency result in assay [8], in assay [10] and in assay [12] was “inactive” each time.

`COC(=O)[C@H](Cc1ccccc1)NC(=O)[C@@H](N)CC(=O)O` (H-Asp-Phe-OMe): the Potency entry in assay [1], in assay [2], in [15], in [9], in assay [16] and in assay [4] was “inactive” in each case. Also, the Potency result in assay [5], in assay [6], in assay [12], in assay [13], in assay [14] and in [17] was “inactive” in each case.

As for `N=C(N)c1ccc2cc(OC(=O)c3ccc(N=C(N)N)cc3)ccc2c1`, the Potency result in assay [1], in assay [15], in assay [9], in assay [4], in assay [5] and in [10] was “inactive” throughout. Moreover, the Potency in assay [2] was 23.5 µM (active); in [18] it was 0.935 µM (active); in [12] it was 6.62 µM (active); in assay [14], 18.7 µM (active); in [7] it was 8.33 µM (active).

Regarding `Cc1c(OCC(F)(F)F)ccnc1CS(=O)c1nc2ccccc2[nH]1` (stereo not given), the Potency entry in assay [1], in assay [2], in assay [8], in assay [16], in [10] and in assay [12] was “inactive” each time. Besides, the Potency in [15] was 18.7 µM (active); in [5] it was 0.833 µM (active). Moreover, the viability in assay [7] was 128%.

For the compound `Cn1c(NCCN(CCO)CCCc2ccc([N+](=O)[O-])cc2)cc(=O)n(C)c1=O`, the Potency in [1] was 26.4 µM (active); in assay [15], 20.9 µM (active); in assay [3], 10.5 µM (active); in [4], 23.5 µM (active). Also, the Potency result in assay [19], in assay [12] and in [13] was “inactive” in each case.

On to `Cc1cc2c(s1)Nc1ccccc1N=C2N1CCN(C)CC1`, for which the Potency result in [1], in assay [15], in assay [20], in [19], in assay [8] and in assay [9] was “inactive” each time. Moreover, the Potency result in [16], in [5], in assay [6] and in [12] was “inactive” each time. In addition, the viability in assay [7] is 120%.

On to `Cc1ncc([N+](=O)[O-])n1CC(C)O` (stereo not given), for which the Potency entry in [1], in assay [2], in assay [15], in [5], in assay [10] and in assay [6] was “inactive” each time. Besides, the Potency in assay [4] was 14.8 µM (active).

As to `Cc1ccc(S(=O)(=O)NC(=O)NN2CC3CCCC3C2)cc1` (stereo not given), the Potency in [1] was 20.9 µM (active); in [15], 26.4 µM (active); in assay [20], 10.5 µM (active); in [4], 20.9 µM (active); in assay [13], 20.9 µM (active); in assay [17], 20.9 µM (active).

For the compound `CCOC(=O)C(C)Oc1cccc2c(=O)n(CC(=O)Nc3ccc4c(c3)OCCO4)ccc12` (stereo not given), the Potency result in [1], in [15], in assay [12] and in assay [13] was “inactive” each time. In addition, the results for the Potency in [2] and in assay [11] were 23.5 µM (active) and 9.35 µM (active), respectively.

`O=C(NC(Cc1cc(=O)[nH]c2ccccc12)C(=O)O)c1ccc(Cl)cc1` (stereo not given): the Potency entry in assay [1], in assay [2], in [8], in assay [16], in [5] and in assay [17] was “inactive” each time. For the same compound, the Potency in assay [18] was 9.35 µM (active); in assay [14], 14.8 µM (active).

Consider `CC(C)c1ccc2c(c1)c(SC(C)(C)C)c(CC(C)(C)C(=O)O)n2Cc1ccc(Cl)cc1`, for which the Potency result in assay [1], in [15] and in [17] was “inactive” in each case. The Potency in [2] is 20.9 µM (active); in assay [18] it was 2.64 µM (active); in assay [9], 26.4 µM (active); in assay [4], 7.43 µM (active); in assay [13], 14.8 µM (active).

Turning to `Nc1ccn([C@@H]2O[C@H](CO)[C@@H](O)C2O)c(=O)n1` (stereo not given in full), the Potency result in assay [1], in [2], in [15], in [8], in [5] and in [6] was “inactive” in each case. The Potency result in assay [13] and in assay [17] was “inactive” throughout.

As for `CC(C)(S)[C@@H](N)C(=O)O`, the Potency entry in assay [1], in [15], in assay [3], in [19], in assay [8] and in [6] was “inactive” in each case. Further, the Potency result in assay [11], in [13] and in assay [17] was “inactive” each time. In assay [7], the viability was 133%.

As to `CN(C)CCc1c[nH]c2ccc(Cn3cncn3)cc12`, the Potency in assay [1] was 16.6 µM (active). Also, the Potency result in assay [2], in assay [19], in assay [9], in assay [16], in assay [5] and in assay [12] was “inactive” throughout. Further, the Potency entry in assay [17] is “inactive”.

Consider `CC(C)c1nc(CN(C)C(=O)N[C@H](C(=O)N[C@@H](Cc2ccccc2)C[C@H](O)[C@H](Cc2ccccc2)NC(=O)OCc2cncs2)C(C)C)cs1`, for which the Potency entry in [1], in assay [15], in assay [11] and in assay [17] was “inactive” throughout. For the same compound, the figures for the Potency in [2], in [12] and in assay [13] were 4.69 µM (active), 16.6 µM (active) and 20.9 µM (active), respectively.

With `O=C(NCC1CCCCN1)c1cc(OCC(F)(F)F)ccc1OCC(F)(F)F` (stereo not given), the Potency is 0.526 µM (active) in assay [1]; 2.09 µM (active) in assay [15]; 7.43 µM (active) in [20]; 8.33 µM (active) in assay [4]; 0.743 µM (active) in [11]; 7.43 µM (active) in assay [13]. Besides, the Potency in assay [17] was 9.35 µM (active).

Take `O=C1CCc2ccc(OCCCCN3CCN(c4cccc(Cl)c4Cl)CC3)cc2N1`: the Potency result in assay [1] and in assay [16] was “inactive” each time. The Potency is 11.8 µM (active) in assay [2]; 5.26 µM (active) in assay [15]; 20.9 µM (active) in assay [18]; 18.7 µM (active) in assay [6]; 18.7 µM (active) in assay [17]. Moreover, the viability in assay [7] was 132%.

`O=C(CCc1ccc(O)cc1)c1c(O)cc(O)cc1O`: the Potency in assay [1] was 1.05 µM (active); in assay [2] it was 0.332 µM (active); in assay [19] it was 0.166 µM (active); in assay [18], 0.132 µM (active); in assay [5], 0.148 µM (active); in assay [6], 0.935 µM (active). Besides, the Potency in assay [11] was 0.935 µM (active); in assay [13], 0.148 µM (active); in assay [14], 0.132 µM (active); in [17], 1.18 µM (active).

For `Oc1ccc2ccccc2c1SSc1c(O)ccc2ccccc12`, the Potency in [1] was 18.7 µM (active); in assay [15], 20.9 µM (active); in assay [20], 9.35 µM (active); in assay [19], 9.35 µM (active); in assay [18], 20.9 µM (active); in assay [4], 14.8 µM (active). Besides, the Potency in [5] was 14.8 µM (active); in [10], 23.5 µM (active); in [11] it was 13.2 µM (active); in [12], 5.9 µM (active); in [13], 4.69 µM (active); in assay [14] it was 14.8 µM (active). Moreover, the Potency is 8.33 µM (active) in assay [17] and 18.7 µM (active) in assay [7].

Source of the values: PubChem BioAssay (NCATS).
